# hgDAF-12 ag = hgDAF-12 agonism, primary luciferase screen. HEK293 GAL4-hgDAF12 UAS-luciferase reporter, agonist luminescence; normalized to butyrate control. activation, % at 6.8 µM. 370,000 compounds, 1.8% hits. AID 687014;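 active = activation above a cutoff set at the mean of all screened compounds plus 3 SD, cut at about 10% in these data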;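 also: 0% = DMSO wells and 100% = sodium butyrate wells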
# DAX1 inh-1 = inhibitors of human orphan nuclear receptor DAX1 (NR0B1). AID 504766. 340,000 compounds, 0.99% hits. HEK293 Gal4-DAX1 luciferase reporter, luminescence. inhibition, % at 6.75 µM;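 active = inhibition above the mean over all tested compounds plus 3 SD, cut at about 4.2% in these data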;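 also: 0% = DAX1-transfected cells with DMSO and 100% = empty-vector control cells with DMSO; inhibition shows as a rise in luminescence from relieved DAX1 repression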
# Target sequence (P51843 207-470 limits assumed): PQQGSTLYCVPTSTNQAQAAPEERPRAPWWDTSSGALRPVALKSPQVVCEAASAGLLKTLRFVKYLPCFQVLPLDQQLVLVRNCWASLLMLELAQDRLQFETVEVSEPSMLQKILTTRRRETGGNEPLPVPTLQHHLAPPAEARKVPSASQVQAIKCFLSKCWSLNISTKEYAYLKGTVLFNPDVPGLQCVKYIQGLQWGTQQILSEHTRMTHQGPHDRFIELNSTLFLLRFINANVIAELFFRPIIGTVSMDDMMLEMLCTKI
# DAX1 inh-2 = blocks DAX1 repression of SF-1 activated StAR promoter. HEK293T StAR-luciferase reporter, SF-1/DAX-1 repression relief. inhibition, % at 6.8 µM. 370,000 compounds, 1.1% hits;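 active = inhibition above the mean over all tested compounds plus 3 SD, cut at about 3.6% in these data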;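 also: 0% = DAX-1 cells with DMSO and 100% = cells lacking DAX-1 with DMSO; higher inhibition means more luminescence from relief of DAX-1 repression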
# ssDAF12 agonist = activators of S. stercoralis DAF-12 nuclear receptor | HEK293 ssDAF-12/GRIP1 lit1-tk-luc reporter, luminescence; % of 3 µM dafachronic acid response | activation, % at 6.8 µM | 370,000 compounds, 1% hits;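 active = activation above the mean over all tested compounds plus 3 SD, cut at about 0.9% in these data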;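 also: 0% = DMSO-only wells and 100% = 3 µM delta7-dafachronic acid wells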
# AHR activator = activates the human aryl hydrocarbon receptor. AID 2796. 320,000 compounds, 2.5% hits. activation, % at 5 µM. AHR-responsive luciferase reporter cells, luminescence. P35869; in the data active = activation above about 47%;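 also: 0% = vehicle wells and 100% = reference agonist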
# hcDAF-12 act = activates DAF-12 receptor from parasite H. contortus; HEK293 hcDAF-12 lit1-tk-luc reporter, luminescence; 0% DMSO, 100% Δ7-dafachronic acid; 370,000 compounds, 1.4% hits; activation, % at 6.8 µM;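 active = activation above the mean of all tested compounds plus 3 SD, cut at about 5.5% in these data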;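 also: 100% = response to 3 µM Δ7-dafachronic acid high control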
# Numbers without * were called inactive; nt = not tested or not shown. Most compounds without a hit are left out; they make up all but 5.7% or so of the library.
SMILES,hgDAF-12 ag,DAX1 inh-1,DAX1 inh-2,ssDAF12 agonist,AHR activator,hcDAF-12 act
NC(=O)CSc1nc(C2CC2)nc2sc3c(c12)CCCC3,12*,5.6*,1,-1,4,2
CN(C)c1ccnc(-n2cccc2/C=N/OCc2ccc(F)cc2Cl)c1C#N,-4,0,0,-1,0,-2
CCOc1ccc(C(=O)NCC(=O)NCCOc2ccc(C)cc2)cc1,0,0,1,-1,3,-1
NNC(=O)CC12CC3CC(C1)CC(n1ncnn1)(C3)C2,5,-1,1,-1,15,0
COc1cc(NC(=O)COc2ccc(Cl)cc2)ccc1NC(=O)C(C)C,nt,0,nt,nt,4,nt
COc1cccc(/C=N/Nc2cc(N3CCOCC3)ncn2)c1O,-8,-3,-2,-2,48*,-4
O=C(Nc1ccn(CCCNCC(c2ccccc2)c2ccccc2)c(=O)n1)OCc1ccccc1,1,4.4*,0,-2,nt,2
COc1cccc(OC(C)CCN2CCC(C(O)(c3ccccc3)c3ccccc3)CC2)c1 (configuration not stated),1,nt,-1,0.9*,nt,3
CCc1cccc2c1NC(=O)C21OCCO1,4,2,0,1.2*,20,3
Cc1cccc2cc(CN(CC3CCCO3)C(=O)c3ccco3)c3nnnn3c12 (configuration not stated),nt,nt,nt,nt,-2,nt
CCCCc1ccc2nc(NC(=O)c3ccc(Br)o3)sc2c1,11*,nt,nt,-1,nt,1
COc1ccc(CNC(=O)c2ccc3c(c2)N(C)CCS3)cc1,7,1,0,-1,37,-2
CCOC(=O)C1(Cc2cccc(OC)c2)CCCN(C(=O)c2ccccc2C)C1 (configuration not stated),3,2,0,-1,1,-1
c1ccc(CCNc2nc3ccccc3n3nnnc23)cc1,2,1,0,-1,2,1
CCS(=O)(=O)c1ncc(Cl)c(C(=O)Nc2ccccc2OC)n1,0,3,0,0,35,1
O=C(NC1=NCCS1)c1ccccc1F,0,nt,0,-1,0,0
CC1=NN(C(N)=S)C(=O)C1N=Nc1ccccc1O (configuration not stated),-1,-1,-1,1,47*,5
Cc1ccc2nc(SCC(=O)NCc3ccc4c(c3)OCO4)nc(=O)n2c1,-3,1,1,-1,5,-1
O=C(Nc1ncccc1Cl)c1ccc2c(c1)OCCO2,10,0,3,-2,-2,0
O=S1(=O)CCC(NC(=S)Nc2ccc(Cl)cc2)C1 (configuration not stated),1,1,0,-1,3,0
CC(C)(C)NC(=S)NNC(=O)c1ccc2ncccc2c1,11*,2,3.8*,0,7,4
COc1ccc(NC(=O)c2cccc3ccccc23)cc1,11*,0,0,-1,52*,1
COc1ccc(C2=NCCn3nc4cc([N+](=O)[O-])ccc4c32)cc1,1,-1,1,-1,6,5.8*
CCCNC(=O)c1onc(CSc2ccncc2)c1C(=O)NCCC,-3,2,0,-1,17,-1
O=C1C=C(c2cccc(CO)c2)C[C@@H](c2ccc3c(c2)OCO3)C1,2,-1,-1,-2,73*,-1
N#Cc1cn(CCCOc2ccccc2)c2ccccc12,2,0,0,-1,-4,-2
Cc1ccccc1Cn1c(=O)n(-c2ccccc2)c(=O)c2ccc(C(=O)NCc3ccco3)cc21,1,4.6*,0,-1,0,1
COc1cccc(NC(=O)CN2C(=O)C3(OCCCO3)c3ccccc32)c1,nt,0,nt,nt,-1,nt
O=S(=O)(Nc1cccc2c1CCCC2)c1cccc(C(F)(F)F)c1,-2,0,0,-1,-1,0
N#Cc1cccnc1Nc1ccc(Cl)cc1,0,-2,0,0,55*,3

# Screening results: PubChem BioAssay, The Scripps Research Institute Molecular Screening Center
